# Source: PubChem BioAssay
# Active and inactive are the calls of the source.
# Key:
# [1] = test system: PRMT1 (protein arginine N-methyltransferase 1); assay: small molecules binding arginine methyltransferase PRMT1 – biochemical, small-molecule microarray, 635 nm fluorescence, primary screen (AID 1088); details: higher = more signal;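 note: binding of Prmt1 protein to compounds spotted on small-molecule microarray slides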
# [2] = growth effects on S. cerevisiae YJM789 – YJM789 clinical isolate, OD600, 24 h, basal, primary screen (AID 1089); details: higher = more signal, called active from +8 up or from −8 down;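 note: growth of clinical yeast isolate S. cerevisiae YJM 789 seeded 1000 cells per well; test concentration not given here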
# [3] = S. pombe growth modifiers, basal conditions – strain 972, OD600, 24 h, no modulator, primary screen (AID 1090);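 note: basal condition with compound alone and no growth modifier present; test concentration not given here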; details: S. pombe 972 growth, higher = more signal, called active from +8 up or from −8 down
# [4] = budding yeast growth modifiers under rapamycin – strain BY4716, OD600, 96 h, primary screen (AID 1091); note: test concentration not given here; details: S. cerevisiae BY4716 + rapamycin, higher = more signal, called active from +8 up or from −8 down
# [5] = target: Torsin-1A-interacting protein 2 (Homo sapiens) (UniProt Q8NFQ8); assay: small molecules binding lysate-expressed LULL1 – cell lysate, human LULL1 lysate, 635/667 nm fluorescence, primary screen (AID 1092); details: small-molecule microarray, hLULL1 lysate binding, 635 nm fluorescence; higher = more signal;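 note: probe is lysate of COS7 cells overexpressing human LULL1; score merges per-feature 667 nm fluorescence with signal-to-noise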
# Chain of Torsin-1A-interacting protein 2 (Homo sapiens) (Q8NFQ8 whole entry, looked up): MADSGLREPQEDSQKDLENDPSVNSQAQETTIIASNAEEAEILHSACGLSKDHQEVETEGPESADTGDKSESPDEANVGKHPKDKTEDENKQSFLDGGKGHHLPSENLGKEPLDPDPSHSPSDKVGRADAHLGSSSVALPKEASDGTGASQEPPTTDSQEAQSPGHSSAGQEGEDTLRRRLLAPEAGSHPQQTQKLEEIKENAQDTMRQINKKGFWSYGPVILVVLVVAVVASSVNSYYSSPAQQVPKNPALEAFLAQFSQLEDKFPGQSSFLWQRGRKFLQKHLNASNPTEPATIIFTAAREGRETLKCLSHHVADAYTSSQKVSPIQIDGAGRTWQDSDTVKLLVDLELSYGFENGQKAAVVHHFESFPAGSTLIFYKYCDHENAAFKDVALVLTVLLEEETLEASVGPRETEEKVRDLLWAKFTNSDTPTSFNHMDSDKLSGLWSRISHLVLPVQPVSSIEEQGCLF
# [6] = optical density change of DRC41 E. coli – strain DRC41, OD650, 24 h, E. coli filamentation project, primary screen (AID 1093);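 note: MC1000 strain lacking acrAB efflux and sulA so SOS filamentation is blocked; test concentration not given here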; details: E. coli DRC41 growth, higher = more signal, called active from +8 up or from −8 down
# [7] = probe aLefty2 binding to arrayed compounds – biochemical, biotinylated probe, 635/667 nm fluorescence, primary screen (AID 1094); details: small-molecule microarray, higher = more signal;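 note: score merges spot fluorescence near 667 nm with spot signal-to-noise ratio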
# [8] = test system: Noggin (protein binding on small-molecule microarray); assay: small molecules binding Noggin protein – biochemical, 635/667 nm fluorescence, primary screen (AID 1095); details: 635 nm fluorescence, higher = more signal;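 note: score merges 667 nm feature fluorescence with signal to noise over triplicate slides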
# [9] = target: Neurogenic locus notch homolog protein 3 (Homo sapiens) (UniProt Q9UM47); assay: small molecules binding NOTCH3 protein – biochemical, 635/667 nm fluorescence, primary screen (AID 1096); details: small-molecule microarray, 635 nm fluorescence, higher = more signal
# Chain of Neurogenic locus notch homolog protein 3 (Homo sapiens) (Q9UM47 whole entry, looked up): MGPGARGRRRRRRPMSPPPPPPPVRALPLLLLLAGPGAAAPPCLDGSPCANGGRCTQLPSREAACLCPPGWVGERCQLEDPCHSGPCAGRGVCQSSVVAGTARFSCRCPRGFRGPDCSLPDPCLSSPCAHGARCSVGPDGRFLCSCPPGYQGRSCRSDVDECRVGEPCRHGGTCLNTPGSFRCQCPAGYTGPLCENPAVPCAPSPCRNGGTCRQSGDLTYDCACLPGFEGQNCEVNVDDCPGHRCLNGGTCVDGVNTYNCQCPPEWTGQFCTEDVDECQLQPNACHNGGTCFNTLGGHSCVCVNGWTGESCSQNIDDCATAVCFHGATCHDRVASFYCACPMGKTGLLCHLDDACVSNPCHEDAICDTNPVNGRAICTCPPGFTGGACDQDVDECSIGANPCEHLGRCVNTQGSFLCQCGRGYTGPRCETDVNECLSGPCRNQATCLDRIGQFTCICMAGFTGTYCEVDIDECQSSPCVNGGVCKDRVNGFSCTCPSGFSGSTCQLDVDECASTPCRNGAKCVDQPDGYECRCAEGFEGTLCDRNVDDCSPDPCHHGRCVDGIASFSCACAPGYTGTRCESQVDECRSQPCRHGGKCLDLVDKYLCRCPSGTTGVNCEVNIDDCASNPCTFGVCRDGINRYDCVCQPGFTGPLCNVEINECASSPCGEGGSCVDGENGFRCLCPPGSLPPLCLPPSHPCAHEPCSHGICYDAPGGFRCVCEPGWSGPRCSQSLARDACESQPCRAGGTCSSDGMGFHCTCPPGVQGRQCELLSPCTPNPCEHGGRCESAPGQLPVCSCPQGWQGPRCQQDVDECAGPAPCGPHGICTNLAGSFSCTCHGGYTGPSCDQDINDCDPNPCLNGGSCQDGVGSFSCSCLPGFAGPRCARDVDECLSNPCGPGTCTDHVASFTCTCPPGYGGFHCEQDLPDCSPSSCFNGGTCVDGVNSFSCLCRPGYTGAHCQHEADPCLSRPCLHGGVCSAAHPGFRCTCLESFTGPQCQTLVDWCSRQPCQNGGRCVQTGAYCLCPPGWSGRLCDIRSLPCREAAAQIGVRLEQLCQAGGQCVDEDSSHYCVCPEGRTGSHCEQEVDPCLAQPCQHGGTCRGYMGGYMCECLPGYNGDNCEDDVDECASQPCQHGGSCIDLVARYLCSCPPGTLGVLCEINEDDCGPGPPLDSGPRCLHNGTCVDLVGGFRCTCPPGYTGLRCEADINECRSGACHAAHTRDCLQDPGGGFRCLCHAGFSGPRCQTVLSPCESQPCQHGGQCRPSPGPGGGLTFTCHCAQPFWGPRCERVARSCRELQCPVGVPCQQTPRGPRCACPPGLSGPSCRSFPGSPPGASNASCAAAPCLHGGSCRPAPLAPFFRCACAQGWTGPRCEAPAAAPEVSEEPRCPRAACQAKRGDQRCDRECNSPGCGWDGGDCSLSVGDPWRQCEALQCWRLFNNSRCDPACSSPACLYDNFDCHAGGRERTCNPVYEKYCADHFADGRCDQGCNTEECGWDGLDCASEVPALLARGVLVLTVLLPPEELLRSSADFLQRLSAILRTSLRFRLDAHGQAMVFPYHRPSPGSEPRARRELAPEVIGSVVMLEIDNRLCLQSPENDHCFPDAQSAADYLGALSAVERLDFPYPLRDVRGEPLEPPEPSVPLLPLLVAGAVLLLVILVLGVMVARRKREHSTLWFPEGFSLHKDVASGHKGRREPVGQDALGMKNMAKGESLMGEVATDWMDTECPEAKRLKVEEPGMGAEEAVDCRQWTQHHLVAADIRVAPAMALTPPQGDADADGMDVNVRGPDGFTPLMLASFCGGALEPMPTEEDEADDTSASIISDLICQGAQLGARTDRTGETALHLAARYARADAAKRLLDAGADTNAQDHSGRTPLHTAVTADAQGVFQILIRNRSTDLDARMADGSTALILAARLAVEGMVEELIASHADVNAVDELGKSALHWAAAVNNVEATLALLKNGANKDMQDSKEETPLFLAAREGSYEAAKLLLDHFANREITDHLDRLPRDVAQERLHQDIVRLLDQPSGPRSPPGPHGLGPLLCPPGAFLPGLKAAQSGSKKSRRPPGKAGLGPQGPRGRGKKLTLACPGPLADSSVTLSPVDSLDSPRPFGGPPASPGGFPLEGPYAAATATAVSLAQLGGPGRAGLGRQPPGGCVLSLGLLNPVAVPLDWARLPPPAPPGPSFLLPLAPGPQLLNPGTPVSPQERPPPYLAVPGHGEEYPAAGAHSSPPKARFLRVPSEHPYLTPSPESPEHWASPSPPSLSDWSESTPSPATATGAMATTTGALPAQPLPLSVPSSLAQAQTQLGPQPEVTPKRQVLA
# [10] = probe aEGFR binding to arrayed compounds – biochemical, biotinylated probe, 635/667 nm fluorescence, primary screen (AID 1097); details: small-molecule microarray, higher = more signal;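 note: probe is a biotinylated anti-EGFR antibody binding compounds printed on slides; score combines fluorescence near 667 nm and signal to noise of each spot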
# [11] = test system: Plasmodium falciparum Sir2 (PF13_0152, Sir2A); assay: Plasmodium falciparum Sir2A binding compounds – biochemical, small-molecule microarray, 635 nm fluorescence, primary screen (AID 1098); details: fluorescence 635 nm, higher = more signal;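 note: score merges spot fluorescence intensity with its signal-to-noise ratio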
# [12] = probe aDKK1 binding to arrayed compounds – biochemical, biotinylated probe, 635/667 nm fluorescence, primary screen (AID 1099); details: small-molecule microarray, higher = more signal;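 note: score merges 667nm spot fluorescence with signal to noise across triplicate slides; reference of the scale not given here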
# [13] = probe aCHRDL2 binding to arrayed compounds – biochemical, biotinylated probe, 635/667 nm fluorescence, primary screen (AID 1100); details: small-molecule microarray, higher = more signal
# [14] = change in splice reporter luminescence, either direction, cell-based, HEK293, spliceosome inhibition project, primary screen (AID 1101); details: HEK293 splicing luciferase reporter, 24 h, higher = more signal, called active from +8 up or from −8 down;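 note: HEK293 cells carrying a splicing-competent luciferase reporter gene; test concentration not given here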
# [15] = target: Fibroblast growth factor 10 (Homo sapiens) (UniProt O15520); assay: compounds binding fibroblast growth factor 10 – biochemical, small-molecule microarray, 635 nm fluorescence, primary screen (AID 1102); details: FGF10 binding, fluorescence 635 nm, higher = more signal
# Chain of Fibroblast growth factor 10 (Homo sapiens) (O15520 whole entry, looked up): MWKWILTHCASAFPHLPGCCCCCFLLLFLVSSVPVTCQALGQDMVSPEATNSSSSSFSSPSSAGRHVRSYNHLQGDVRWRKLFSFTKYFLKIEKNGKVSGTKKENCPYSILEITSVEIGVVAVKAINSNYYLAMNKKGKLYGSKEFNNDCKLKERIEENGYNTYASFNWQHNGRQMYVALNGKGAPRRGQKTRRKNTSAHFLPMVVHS
# [16] = test system: glycogen synthase kinase-3 (GSK3A per assay name; protocol says GSK3B); assay: compounds binding glycogen synthase kinase-3 – biochemical, small-molecule microarray, 635 nm fluorescence, GSK3A, primary screen (AID 1103); details: fluorescence 635 nm, higher = more signal; note: the record names both GSK3A and GSK3B
# [17] = target: Epidermal growth factor receptor (Homo sapiens) (UniProt P00533); assay: compounds binding epidermal growth factor receptor – biochemical, small-molecule microarray, 635 nm fluorescence, primary screen (AID 1104); details: EGFR binding, higher = more signal;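 note: score merges 667 nm emission intensity with spot signal to noise over triplicate slides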
# Chain of Epidermal growth factor receptor (Homo sapiens) (P00533 whole entry, looked up): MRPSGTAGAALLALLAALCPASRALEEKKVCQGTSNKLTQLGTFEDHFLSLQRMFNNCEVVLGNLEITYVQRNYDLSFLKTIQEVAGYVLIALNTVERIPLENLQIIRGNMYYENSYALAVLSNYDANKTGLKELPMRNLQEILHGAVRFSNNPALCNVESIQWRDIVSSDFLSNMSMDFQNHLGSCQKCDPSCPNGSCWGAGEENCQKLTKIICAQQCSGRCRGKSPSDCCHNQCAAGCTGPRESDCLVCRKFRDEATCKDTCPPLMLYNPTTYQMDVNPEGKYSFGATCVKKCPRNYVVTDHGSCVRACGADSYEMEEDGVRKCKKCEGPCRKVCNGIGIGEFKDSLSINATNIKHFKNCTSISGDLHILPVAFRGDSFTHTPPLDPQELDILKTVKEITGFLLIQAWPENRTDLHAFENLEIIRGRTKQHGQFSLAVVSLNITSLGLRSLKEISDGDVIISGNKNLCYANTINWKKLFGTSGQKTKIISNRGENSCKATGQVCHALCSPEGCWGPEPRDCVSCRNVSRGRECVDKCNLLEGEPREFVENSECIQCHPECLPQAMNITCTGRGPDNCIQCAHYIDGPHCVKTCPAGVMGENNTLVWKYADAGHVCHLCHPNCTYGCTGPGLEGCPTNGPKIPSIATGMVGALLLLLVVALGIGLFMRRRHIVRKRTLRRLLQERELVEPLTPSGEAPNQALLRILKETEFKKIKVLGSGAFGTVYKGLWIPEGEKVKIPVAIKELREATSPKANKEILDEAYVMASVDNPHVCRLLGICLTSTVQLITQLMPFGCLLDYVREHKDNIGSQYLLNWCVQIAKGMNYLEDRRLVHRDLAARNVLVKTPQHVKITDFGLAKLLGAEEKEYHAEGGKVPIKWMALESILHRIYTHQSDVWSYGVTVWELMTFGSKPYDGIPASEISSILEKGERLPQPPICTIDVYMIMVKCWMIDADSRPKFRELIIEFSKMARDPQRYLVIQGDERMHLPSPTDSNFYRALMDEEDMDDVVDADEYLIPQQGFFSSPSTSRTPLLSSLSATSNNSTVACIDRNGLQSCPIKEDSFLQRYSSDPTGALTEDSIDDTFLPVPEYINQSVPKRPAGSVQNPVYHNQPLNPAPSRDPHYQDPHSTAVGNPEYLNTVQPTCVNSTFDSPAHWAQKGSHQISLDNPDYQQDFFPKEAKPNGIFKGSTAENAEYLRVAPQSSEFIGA
# [18] = target: Follistatin-related protein 3 (Homo sapiens) (UniProt O95633); assay: compounds binding follistatin-related protein 3 – biochemical, small-molecule microarray, 635 nm fluorescence, primary screen (AID 1105); details: FSTL3 binding, higher = more signal;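 note: score merges emission near 667 nm and signal to noise per printed spot across three slides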
# Chain of Follistatin-related protein 3 (Homo sapiens) (O95633 whole entry, looked up): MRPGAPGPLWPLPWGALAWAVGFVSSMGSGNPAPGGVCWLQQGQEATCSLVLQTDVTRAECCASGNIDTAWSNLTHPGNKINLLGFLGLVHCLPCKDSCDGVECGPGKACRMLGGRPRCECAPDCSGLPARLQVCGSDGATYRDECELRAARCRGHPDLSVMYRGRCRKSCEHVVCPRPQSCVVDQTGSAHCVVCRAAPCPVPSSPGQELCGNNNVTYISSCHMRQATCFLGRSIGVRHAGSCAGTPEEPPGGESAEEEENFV
# [19] = target: Dickkopf-related protein 1 (Homo sapiens) (UniProt O94907); assay: small molecules binding DKK1 protein – biochemical, small-molecule microarray, 635 nm fluorescence scan, primary screen (AID 1106); details: higher = more signal;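 note: score merges emission near 667 nm with signal to noise over three replicate slides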
# Chain of Dickkopf-related protein 1 (Homo sapiens) (O94907 whole entry, looked up): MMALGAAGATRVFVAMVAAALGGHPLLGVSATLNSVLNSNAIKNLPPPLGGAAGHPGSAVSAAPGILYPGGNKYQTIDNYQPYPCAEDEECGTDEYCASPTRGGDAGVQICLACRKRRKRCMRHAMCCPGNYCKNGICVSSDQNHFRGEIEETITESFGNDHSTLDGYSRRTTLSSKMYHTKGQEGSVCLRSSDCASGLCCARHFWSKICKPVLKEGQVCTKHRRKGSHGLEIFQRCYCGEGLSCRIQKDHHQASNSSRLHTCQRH
# [20] = test system: Inhibin beta A chain (activin A); assay: small molecules binding activin A – biochemical, small-molecule microarray, 635 nm fluorescence scan, primary screen (AID 1107); details: INHBA, higher = more signal;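 note: mouse activin A protein probed at 4.33 µg/mL on printed slides; score merges bound-protein fluorescence near 667 nm with spot signal-to-noise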
Compound,composite z-score [1],z-score [2],z-score [3],z-score [4],composite z-score [5],z-score [6],composite z-score [7],composite z-score [8],composite z-score [9],composite z-score [10],composite z-score [11],composite z-score [12],composite z-score [13],z-score [14],composite z-score [15],composite z-score [16],composite z-score [17],composite z-score [18],composite z-score [19],composite z-score [20]
COCCOC(=O)N1C(=O)[C@@]2(c3cc(C#Cc4ccc(OC)cc4)ccc31)[C@H](c1ccc(OCCO)cc1)N1[C@H](c3ccccc3)[C@H](c3ccccc3)OC(=O)[C@H]1[C@@H]2C(=O)Nc1nc2ccccc2s1,1.14,1.77 (inactive),1.43 (inactive),1.96 (inactive),2.2,1.82 (inactive),0.188,0.55,0.95,-0.0437,0.181,0.636,0.533,-0.697 (inactive),1.06,0.506,0.397,0.805,0.154,0.598
COC(=O)[C@@]1(Cc2ccccc2)[C@H]2c3cc(C(=O)N4CCCC4)n(CCSCCO)c3C[C@H]2CN1C(=O)c1ccccc1,0.465,0.118 (inactive),0.307 (inactive),-0.0727 (inactive),3.67,-1 (inactive),0.788,0.511,0.899,0.0971,0.809,1.25,1.2,-0.393 (inactive),0.283,0.954,-0.0631,0.414,-0.78,0.964
CC1CC/C=C\[C@H]2OC34C=CCN(CCN5CCOCC5)C(=O)[C@H]3N(C(C)CO)C(=O)[C@@H]4C2C(=O)O1 (stereo not given in full),0.564,0.194 (inactive),-0.365 (inactive),0.0614 (inactive),3.36,-0.476 (inactive),-0.161,0.223,0.21,-0.156,0.489,-0.356,-0.415,1.02 (inactive),-0.42,-0.42,-0.599,-0.214,-0.0076,1.14
O=C1C2C=CC(C(O)c3ccco3)N(Nc3ccccc3)C2C(=O)N1c1ccccc1 (stereo not given),-0.182,0.928 (inactive),0.0851 (inactive),0.662 (inactive),1.13,-0.353 (inactive),-0.147,-0.569,0.504,-0.192,0.576,0.144,0.878,0.14 (inactive),-0.322,-0.678,-0.616,-0.713,-0.555,0.781
C=C(/C(=C/C[C@H](OC(=O)c1ccncc1)c1cccc(OCCO)c1)c1cnc2ccccc2c1)C(C)C,1.54,-25.3 (active),-20.3 (active),-4.3 (inactive),1.21,-0.315 (inactive),-0.115,1.85,1.07,-0.0578,0.411,-0.0011,0.454,-1.46 (inactive),1.47,1.18,0.539,1.51,0.739,1.68
C=CCNC(=O)[C@H]1[C@@H]2C(=O)O[C@@H](c3ccccc3)[C@@H](c3ccccc3)N2[C@@H](c2ccc(O)cc2)[C@]12C(=O)N(C(=O)OCCOC)c1ccc(C#CCC(C(=O)OC)C(=O)OC)cc12,1.56,0.106 (inactive),1.57 (inactive),5.5 (inactive),2.11,0.301 (inactive),-0.0229,1.2,1.11,0.0551,1.37,0.119,0.236,0.173 (inactive),1.1,1.19,0.564,0.914,0.641,0.23
CCCNC(=O)[C@@]1(C)c2ccccc2C(=O)N(Cc2ccccc2)[C@H]1c1ccc(CO)cc1,1.54,-0.864 (inactive),-1.08 (inactive),-0.871 (inactive),2.76,1.32 (inactive),0.0844,-1.1,-0.127,-0.094,0.956,0.74,0.963,1.34 (inactive),0.391,-0.136,-1.54,-0.487,-0.766,-0.765
CN1C(=O)[C@@H]2[C@@H](CC(COc3ccccc3)=C([C@H](O)CCc3ccccc3)[C@@H]2CO)C1=O,-0.268,0.0937 (inactive),-1.87 (inactive),-0.537 (inactive),-0.551,2.41 (inactive),-0.0971,-0.358,-0.932,-0.0947,-0.194,-0.0537,-0.317,-0.165 (inactive),-0.0903,-0.621,0.218,-0.0809,0.298,0.484
COc1ccc([Si](C)(C)[C@@H]2[C@@H](CCn3cc([C@H](O)c4ccccc4)nn3)O[C@]3(C(=O)N(c4ccccc4)c4ccccc43)[C@H]2C)cc1,1.11,-0.613 (inactive),-0.101 (inactive),1.43 (inactive),0.986,1.15 (inactive),-0.0998,0.431,0.281,-0.0452,0.548,-0.016,-0.142,-1.18 (inactive),0.23,-0.15,-0.302,0.115,0.181,0.372
